hgDAF-12 ag = activates the H. glycines DAF-12 receptor ligand-binding domain; activation, % at 6.8 µM; 370,000 compounds, 1.8% hits; HEK293 GAL4-hgDAF12 UAS-luciferase reporter, agonist luminescence; normalized to butyrate control;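 active = activation above a cutoff set at the mean of all screened compounds plus 3 SD, cut at about 10% in these data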
hcDAF-12 act = activates DAF-12 receptor from parasite H. contortus; 370,000 compounds, 1.4% hits; activation, % at 6.8 µM; HEK293 hcDAF-12 lit1-tk-luc reporter, luminescence; 0% DMSO, 100% Δ7-dafachronic acid; AID 652067;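 active = activation above the mean of all tested compounds plus 3 SD, cut at about 5.5% in these data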
DAX1 inh-1 = inhibitors of human orphan nuclear receptor DAX1 (NR0B1); P51843; HEK293 Gal4-DAX1 luciferase reporter, luminescence; inhibition, % at 6.75 µM; 340,000 compounds, 0.99% hits; AID 504766;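 active = inhibition above the mean over all tested compounds plus 3 SD, cut at about 4.2% in these data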;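 note: inhibition shows as a rise in luminescence from relieved DAX1 repression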
Target sequence (P51843 207-470 limits assumed): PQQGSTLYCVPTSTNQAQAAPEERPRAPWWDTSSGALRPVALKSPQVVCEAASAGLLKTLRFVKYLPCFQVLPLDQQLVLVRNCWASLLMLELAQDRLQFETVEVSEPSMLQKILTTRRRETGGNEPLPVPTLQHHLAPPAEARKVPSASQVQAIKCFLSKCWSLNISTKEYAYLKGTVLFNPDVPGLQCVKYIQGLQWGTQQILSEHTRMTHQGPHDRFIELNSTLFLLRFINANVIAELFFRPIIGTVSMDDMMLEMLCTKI
DAX1 inh-2 = DAX1 (NR0B1) inhibition, primary screen; inhibition, % at 6.8 µM; AID 652010; HEK293T StAR-luciferase reporter, SF-1/DAX-1 repression relief; 370,000 compounds, 1.1% hits;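 active = inhibition above the mean over all tested compounds plus 3 SD, cut at about 3.6% in these data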;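 note: higher inhibition means more luminescence from relief of DAX-1 repression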
ssDAF-12 act = activates DAF-12 receptor from parasite S. stercoralis | 370,000 compounds, 1% hits | activation, % at 6.8 µM | HEK293 ssDAF-12/GRIP1 lit1-tk-luc reporter, luminescence; % of 3 µM dafachronic acid response;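 active = activation above the mean over all tested compounds plus 3 SD, cut at about 0.9% in these data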
Each line names hits and unclear results; the compound was inactive in the other large screens. Sampled rows, rich in hits. Any-hit rate of the full collection: about 4.1%.

CC1CCN(c2ccc(NC(=O)c3cccnc3Cl)cc2)CC1	hgDAF-12 ag 11.5
Cc1ccc2c(CN3CC(C)CC(C)C3)cc(=O)oc2c1 (stereo unspecified)	none
CCn1c(=O)c(C(=O)NNS(=O)(=O)c2ccc(Br)cc2)c(O)c2ccccc21	DAX1 inh-1 8.6
OC1COC(c2ccccc2)OC1C1OC(c2ccccc2)OCC1O (stereo unspecified)	DAX1 inh-1 4.9
O=C(Nc1cccc(F)c1)c1ccc2c(c1)OCCO2	hgDAF-12 ag 13, hcDAF-12 act 6.3
COC(=O)c1cc(-c2cc(F)cc(OC)c2)c(=O)n2c1CCC2	none (no result: DAX1 inh-1)
O=C(NCCCN1CCOCC1)c1ccc(Cl)cc1[N+](=O)[O-]	DAX1 inh-1 4.6
C[C@H]1CCCCO[C@@H](CN(C)CC2CC2)[C@@H](C)CN([C@@H](C)CO)C(=O)c2cc(NS(=O)(=O)c3ccccc3)ccc2O1	none (no result: DAX1 inh-1)
COCCN1CN(S(=O)(=O)c2ccccc2)c2nc3ccccc3nc21	none
CCC[C@H]1[C@@H](NC(=O)c2cccnc2)CC[C@@]23CCCN2C(=O)CCC[C@@H]13	none (no result: DAX1 inh-1, DAX1 inh-2)
Oc1ccc(Br)cc1-c1cc(-c2ccccc2Cl)[nH]n1	hgDAF-12 ag 11
O=C(NCC(=O)N1CCOCC1)c1ccc(Br)o1	DAX1 inh-2 3.7
COC(=O)Nc1nnc(-c2ccc(OC)cc2)s1	hgDAF-12 ag 13
Cc1cccc(S(=O)(=O)N2CCC[C@H]2C(=O)N2CCC[C@@H]2C(=O)NCc2ccccc2)c1	none (no result: DAX1 inh-1)
CCCc1cc(C(=O)Cc2ccc(F)cc2)c(O)cc1O	none
Cc1c[nH]c2cccc(-c3ccc(OCc4ccccc4)cc3)c12	none (no result: DAX1 inh-1)
Fc1ccc(-c2nc3ccc(Br)cn3c2Cc2ccccc2C(F)(F)F)cc1	none (no result: DAX1 inh-1)
CCCN1C=CC(=CC=C(C#N)C#N)C=C1	none
CCCCCc1ccc(NC(=O)O[C@@H]2CC[C@@]34CCCN3C(=O)CCC[C@H]4C2)cc1	none (no result: DAX1 inh-1, DAX1 inh-2)
Cc1noc(C)c1S(=O)(=O)Nc1ccc2c(c1)C(=O)N([C@@H](C)CO)C[C@H](C)[C@@H](CN(C)Cc1ccc(C(F)(F)F)cc1)OCCCC[C@H](C)O2	none
O=C(c1cc2cc(Cl)ccc2[nH]1)N1CCN(c2ccccc2F)CC1	none
COC(=O)[C@]12C[C@H](CC(=O)NCCc3ccccc3OC)C(=O)N(CCc3ccc(OC)c(OC)c3)C1=C[C@H](C1CCCC1)O[C@@H]2C	none (no result: DAX1 inh-1)
CC1CCCN(S(=O)(=O)c2ccc(CN3C(=O)c4cccnc4C3=O)cc2)C1 (stereo unspecified)	DAX1 inh-2 3.8
O=C(c1ccccc1)c1cnc(Nc2ccccc2Cl)s1	DAX1 inh-1 6.8 (no result: hgDAF-12 ag, hcDAF-12 act, DAX1 inh-2, ssDAF-12 act)
O=C(NC(=S)NCc1nc2ccccc2[nH]1)c1ccc(F)cc1	hgDAF-12 ag 10
Cn1cccc1C(=O)N1CCN(S(=O)(=O)c2ccc(F)cc2)CC1	none (no result: DAX1 inh-1)
O=C(NCCCN1CCCC1=O)c1cccc(S(=O)(=O)N2CCCCC2)c1	DAX1 inh-2 4.4
S=C(Nc1ccccc1)Nc1ccc(Br)cc1	DAX1 inh-1 5.7
COc1ccccc1-c1cc(C(=O)Nc2cccnc2Cl)no1	none
O=C(Nn1cnnc1)c1ccc(Cl)c(Cl)c1	DAX1 inh-1 6.2
CCOC(=O)CNC(=O)/C=C/c1ccc2c(c1)OCO2	ssDAF-12 act 0.9
C/C=C/c1ccc(OCC(=O)OCc2csc(CC(=O)Nc3ccccc3C)n2)c(OC)c1	DAX1 inh-1 5.9
O=C(N/N=C/c1ccc(F)cc1)c1cc(-c2ccc3c(c2)OCO3)n[nH]1	DAX1 inh-1 4.6
Nc1cccc(Oc2ccc3c(c2)C(=O)N(CC2CCCO2)C3=O)c1 (stereo unspecified)	hgDAF-12 ag 11
C[C@H](CO)N1C[C@H](C)[C@@H](CN(C)C(=O)Nc2ccc3c(c2)OCCO3)OCc2cn(nn2)CCCC1=O	none (no result: DAX1 inh-1)
CC(=O)Oc1ccc2cc(-c3ccccc3)c(=O)oc2c1	none
CC(=O)c1ccc(NC(=O)c2cc(C)nc3ccccc23)cc1	DAX1 inh-1 4.4
Clc1nnc(NN=C2CCCC2)c2ccccc12	ssDAF-12 act 1.3
CCOC(=O)c1cc(C(C)=O)c(=O)[nH]c1C	none
Cc1ccc(NC(=O)c2ccc3c(c2)nnn3C)cc1	none
CCn1c(NC(=O)c2ccccc2)nc2ccccc21	ssDAF-12 act 2.3 (no result: DAX1 inh-1)
O=C(CSc1ccccc1)N1CCC(Oc2cccnc2)CC1	none (no result: DAX1 inh-1)
c1coc(-c2nn3c(-c4ccco4)nnc3s2)c1	none
CCCCCCNC(=O)C1CSCCS(=O)(=O)N1Cc1ccc(F)cc1 (stereo unspecified)	none (no result: DAX1 inh-1)
CC(CCN1CCC(C(O)(c2ccccc2)c2ccccc2)CC1)Oc1cc(F)cc(F)c1 (stereo unspecified)	none (no result: DAX1 inh-1)
CCN(CC)C(=O)CSc1nnc(-c2ccc(C(C)(C)C)cc2)n1-c1ccc(Cl)cc1	none (no result: DAX1 inh-1)
CCOC(=O)N1CCN(S(=O)(=O)c2ccc(C(=O)N(CCCN(C)C)c3nc4ccc(OC)cc4s3)cc2)CC1	DAX1 inh-2 3.6
CSc1nnc(SCC(=O)NC(=O)c2ccccc2)s1	DAX1 inh-2 4.1
O=C(N[C@@H]1C[C@@H]2O[C@@H](CO)CC[C@@H]2O[C@@H]1CCc1ccc(-c2ccccc2)cc1)c1cnccn1	none (no result: DAX1 inh-1)
O=C(Nc1nc2cc3c(cc2s1)OCO3)c1cccc(N2C(=O)CCC2=O)c1	none
C[n+]1c(/C=C/c2ccc3c(c2)OCO3)ccc2ccccc21	DAX1 inh-1 6.0
COc1ccc2c(c1)CC/C(=C\c1ccc(C)o1)C2=O	DAX1 inh-1 4.9
O=C(NCCc1ccccc1)c1ccc(S(=O)(=O)N2CCCCC2)cc1	none
CCN(CC(=O)NCc1cccs1)C(=O)c1ccc(NS(=O)(=O)c2cccc([N+](=O)[O-])c2)cc1	DAX1 inh-1 4.8
CC1CCN(C(=O)CSc2nnc(Cc3cc(=O)[nH]c(=O)[nH]3)n2-c2ccc(Cl)cc2)CC1	DAX1 inh-1 5.3
CC(C)(C)OC(=O)N(CCc1ccccc1)Cc1ccc(OCc2cccc(NC(=O)C3CC3)c2)cc1	none
CC(C)(C)c1ccc(-c2nnc(SCC(=O)Nc3ccc4cn[nH]c4c3)n2-c2ccc(Cl)cc2)cc1	none (no result: DAX1 inh-1)
N#Cc1cccc(NC(=O)OCCN2C(=O)CCC23CCC(c2ccccc2)CC3)c1 (stereo unspecified)	none (no result: DAX1 inh-1)
O=C(/C=C/c1cccs1)Nc1ccc(N2CCOCC2)c(S(=O)(=O)Nc2ccccc2Cl)c1	none
COc1cc(/C=N/N=C2/NC(=O)C(CC(=O)O)S2)ccc1OCc1ccc(Cl)cc1 (stereo unspecified)	hgDAF-12 ag 11.6
COc1cc(NC(=O)c2ccccn2)ccc1NC(=O)c1ccccc1Cl	none (no result: DAX1 inh-1, DAX1 inh-2)
O=C(O)Cn1nc(-c2ccccc2)cc1-c1ccccc1	none
COC(=O)C(C)N1C(=O)S/C(=C\c2cc(C)n(-c3ccccn3)c2C)C1=O (stereo unspecified)	hgDAF-12 ag 11
CCOC(=O)[C@]12CCCC=C1N(CCCOC)C(=O)[C@@H]2CC(=O)N1CCCC1	none (no result: DAX1 inh-1)
CCOC(=O)c1[nH]c2ccccc2c1NC(=O)Nc1ccc(OC)cc1	ssDAF-12 act 0.9
CCn1nnc(NC(=O)c2ccccc2Br)n1	ssDAF-12 act 1.0
